Screening results from PubChem BioAssay.
The entries come from a sample that favours hits as a whole.
Pf Dd2 growth = inhibitors of Plasmodium falciparum Dd2 growth | Potency, µM (doses to about 28.9 µM), inactives show top-dose activity, negative = inhibition, most hits filed as inhibitors | P. falciparum Dd2 growth, SYBR Green, 72 h | 120,000 tested, 4.3% active; active means well fitted inhibition curve with a large enough effect;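 further: plate controls were DMSO vehicle for no effect and reference drug for full effect; nearly all actives have a fitted effect of over 65% in size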
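Readout: SYBR Green fluorescence, 485 nm excitation, 535 nm emission, after ~16 h lysis at 37C. Before that, Dd2-infected red cells (2.5% hematocrit) grew 72 h with compound, 29 uM top final concentration.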
Starred values were filed as active, the others as inactive; i = inactive; [ ] = dose if it differs, or a comment. Potency means the concentration at half of the fitted maximal effect.

SMILES	Pf Dd2 growth
O=C1Nc2ccccc2C12CCN(Cc1ccc(C(F)(F)F)cc1)CC2	12.6µM*
O=[S+]([O-])(Nc1cccnc1)c1ccc2c(c1)OCCN(Cc1ccccc1F)C2	-17.9%[44.1 µM]
c1ccc(-c2cnc([C@@H]3COCCN3Cc3cccnc3)[nH]2)cc1	11.9%[44.1 µM]
COc1ccc(CNC(=O)[C@@H]2Cc3cn(CC4CC4)c4cccc(c34)[C@H](CC(C)C)N2)cc1	i
O=C(C1CCCC1)N1CC2(CCN(C3COC3)C2)OCc2ccccc21 (configuration not stated)	-27.8%
Cc1ccc(Cl)cc1NC(=O)C1CCN(c2nnc(C)c3c(C)n(-c4ccccc4)nc23)CC1	i
CC(CCc1ccccc1)NC(=O)Cn1ncc2c3ccccc3n(Cc3cccc(Cl)c3)c2c1=O (configuration not stated)	-5.0%
CN(Cc1cccn1C)Cc1cccn1C	i
Cc1ccc2nc(N(Cc3cccnc3)C(=O)Cc3ccccc3)sc2c1	5.01µM*
CN(Cc1nc(-c2ccncc2)no1)C1CCC2(CCNCC2)CC1	3.6%
O=C(Cn1c(=O)oc2ccccc21)N1CCC2(CC1)CC(OCC1CC1)CCO2 (configuration not stated)	-3.5%
Cc1ccc(C2Cn3nnc(-c4nc(-c5ccccc5C)no4)c3CO2)c(C)c1 (configuration not stated)	-24.9%
O=C(Cn1ccn2nc(-c3ccccc3)c(CO)c2c1=O)Nc1ccc2c(c1)OCO2	-5.3%
Cc1ccc(C(=O)N2CCC3(C2)NC(=O)c2ccccc2O3)cc1 (configuration not stated)	i
COC(=O)C1=CN(CC(=O)Nc2c(C)cccc2C)S(=O)(=O)N=C1C	36.9%
O=C(c1ccc(CN2C(=O)NC3(CCS(=O)(=O)CC3)C2=O)cc1)N1CCSCC1	-1.7%
O=C(O)C[C@@H]1CCN(C(=O)c2ccco2)C[C@@H]1CCN1CCN(c2ccc(F)cc2)CC1	6.5%
COc1ccccc1NC(=O)C1CCCN(c2nnc(C)c3c(C)n(-c4ccccc4)nc23)C1 (configuration not stated)	-5.1%
O=C(c1ccn[nH]1)N1CCN(Cc2cnn3cccnc23)CC(O)C1 (configuration not stated)	-9.2%
N#Cc1cccc(NC(=O)NC[C@H]2C[C@@H]3CCN2C[C@@H]3CN2CCSCC2)c1	-3.5%[44.1 µM]
O=C(NC[C@H]1O[C@@H](CO)[C@@H](O)[C@H]1N1CCN(c2ccccn2)CC1)Nc1ccc(F)cc1F	20.1%
CCOC(=O)C1CCCN(C(=O)C2CC(c3ccccc3)CN(C(=O)c3cccc(F)c3)C2)C1 (configuration not stated)	i
Cc1nc(-c2ccco2)cc([C@H]2CN3CC[C@H]2C[C@@H]3CNC(=O)c2ccccc2)n1	i
Fc1ccc2nc(CO[C@H]3CN(CC4CC4)C[C@H]3F)[nH]c2c1	11.2µM*
Cc1ccnc(N2CC3CCC(C2)N3CC(F)(F)F)c1[N+](=O)[O-]	6.1%
SMILES	Pf Dd2 growth
CC#CCn1cc2c3c(cccc31)[C@H](CC(C)C)N[C@H](C(=O)NCc1ccc(OC)cc1)C2	-29.9%
CC(C)c1noc(-c2cn(C3CCN(C(=O)c4ccc(C#N)cc4)C3)nn2)n1 (configuration not stated)	i
CC(C)=CCN1Cc2ccccc2NC(=O)C12CCNC2 (configuration not stated)	-13.7%[44.1 µM]
CC(C)c1nc2c(NC(=O)c3cccc(Br)c3)cccn2n1	3.16µM*
O=C(C1CCCC1)N1CC2(CCNC2)OCc2ccccc21 (configuration not stated)	-10.6%
O=C(Cn1ncc2c3ccccc3n(Cc3ccc(Cl)cc3)c2c1=O)NCc1ccccn1	-22.4%
COc1ccc2nc([C@H]3CCN(Cc4ccncc4)C3)[nH]c2c1	i
NC(=O)CNC(=O)C1=C[C@@H](NC(=O)Nc2ccccc2Br)[C@@H](O)[C@H](O)C1	-5.1%[44.1 µM]
CC(=O)N1CCc2nc(C)nc(-c3ccc(Cl)cc3)c2CC1	20.3%[44.1 µM]
O=C(c1ccc(C(F)(F)F)cc1)N1CCC2(CC1)C(=O)Nc1ccccc12	-3.1%
CS(=O)(=O)c1ccc(CN2CCOC[C@H]2c2ncc(-c3ccc(Cl)cc3)[nH]2)cc1	11.2µM*
Cc1ccc(NC(=O)Cn2cc(C(=O)c3ccco3)c3ccccc32)c(C)c1	-19.4%
O=C1Nc2ccccc2CN(Cc2ccc(C(F)(F)F)cc2)C12CCNCC2	6.31µM*
Cc1cccc(-c2ccc(CN)cc2)c1	11.2µM*
CCC(CC)c1cc([C@H]2CN3CC[C@H]2C[C@@H]3CNC2CCN(C)CC2)nc(-c2ccncc2)n1	1.41µM*
Cc1ccc(NC(=O)Cn2ccn3nc(-c4ccccc4)c(CO)c3c2=O)c(C)c1	i
Cc1ncc2c(N3CC4CCC(C3)N4CC(F)(F)F)nc3ccccc3n12	5.01µM*
Cc1ccc(NC(=O)CSc2nc3ccccc3c3nc(CCn4cncc4C)nn23)c(C)c1	7.8%
O=C1NC[C@@H](CCC(=O)N2CCCC2)N2C[C@@H](NCc3ccccc3)C[C@@H]12	9.5%[44.1 µM]
CC#CCn1cc2c3c(cccc31)[C@H](CC(C)C)N[C@H](C(=O)NCc1cccs1)C2	-12.5%[44.1 µM]
COC[C@@H]1CN(S(=O)(=O)Cc2ccccc2)C[C@H]1c1ccncc1	-0.5%
Cc1noc(C)c1-c1cc2c(c(-c3ccccc3F)c1)C(=O)N(C)C2	-16.7%[44.1 µM]
COc1ccc(Cl)cc1-c1nc(C2CC(=O)N(c3ccc(F)cc3)C2)no1 (configuration not stated)	11.2µM*
CN1CCCC1c1nc(C2CN(S(=O)(=O)Cc3cccc(F)c3)C2)no1 (configuration not stated)	i
c1ccc(CC2=NOC3(CCCN(Cc4ccns4)C3)C2)cc1 (configuration not stated)	6.31µM*
SMILES	Pf Dd2 growth
Cc1cc(C)c2nc(N(Cc3cccnc3)C(=O)Cc3ccccc3)sc2c1	10µM*
COc1ccc(Cn2ccn(Cc3cccc(C)c3)c(=O)c2=O)cc1	33.9%
CS(=O)(=O)c1ccc(CN2C[C@H](O)C[C@H]2c2nc(-c3cccnc3)no2)cc1	4.5%[44.1 µM]
CC(=O)N1CCN(C(=O)c2cn(CCN)nn2)[C@H]2CS(=O)(=O)C[C@H]21	4.8%
Cc1cccc(OCC(=O)Nc2c(C(=O)N3CCN(c4ccccc4)CC3)oc3ccccc23)c1	11.2µM*
O=C(NC1CCCCCC1)C1CC(=O)N(c2n[nH]c3cccc(F)c23)C1 (configuration not stated)	-5.5%
O=C(Nc1cccc(Cl)c1)c1c(NC(=O)C(F)(F)F)sc2c1CCCC2	12.6µM*
O=C(Nc1ccc(Cl)c(-c2nc3cc(Cl)ccc3o2)c1)c1cc2ccccc2o1	2.1%
CCn1ccc(C(=O)N2CCC([C@H]3[C@@H](OC)C(=O)N3C(C)C)CC2)n1	29.1%
CCCN1CCC(N2CCC(C(=O)Nc3cccc(-c4cccc(F)c4)c3)CC2)CC1	2.24µM*
O=C1N[C@H](Cc2ccc(O)cc2)C(=O)N2CC[C@H](NS(=O)(=O)c3ccc(Cl)cc3)C[C@@H]12	i
COCCc1noc([C@@H]2CN(Cc3cccc(Cl)c3)C[C@H]2CO)n1	-12.5%
C#C[C@H]1CN2CC[C@H]1C[C@@H]2COC(=O)Nc1ccc(Br)cc1	i
